A number with no mark means an inactive call. Results filed as inconclusive are left out. Activity calls are given as the source filed them. Unless noted, the call rests on the fitted dose curve.

Our source for the Potency and outcome values is PubChem BioAssay (Tox21).

Assay [1] can be described thus: Nuclear factor erythroid 2-related factor 2/antioxidant responsive element (Nrf2/ARE) small molecule agonists: qHTS cell viability counter screen in human keratinocytes (AID 1919968; active means well fitted curve in the direction sought with a large enough effect in the repeat runs; an effect the other way counts as inactive or inconclusive; further: nearly all actives have a fitted effect of over 55% in size). In short, it runs like this:
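HaCaT ARE reporter line, 1,500 cells/well; 5 h settle, 37 C/5% CO2; cpd in DMSO pinned; 23 h exposure; CellTiter-Fluor, 1 h; fluorescence.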
(Quantitative high-throughput screening tests each substance at several concentrations.)

Assay [2] is described as follows: Nuclear factor erythroid 2-related factor 2/antioxidant responsive element (Nrf2/ARE) small molecule agonists: luciferase reporter gene qHTS assay in human keratinocytes (AID 1919969). Further: nearly all actives have a fitted effect of over 35% in size. Further: potency means the concentration at half of the fitted maximal effect.
Assay [3] addresses Gonadotropin-releasing hormone receptor (Homo sapiens) (UniProt P30968). Briefly: Human gonadotropin-releasing hormone receptor (GnRHR) small molecule agonists, calcium flux assay in GnRHR-HEK293 cells (AID 1920063). Further: nearly all actives have a fitted effect of over 35% in size. In short, it runs like this:
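GnRHR-HEK293, 1500 cells/well, 18 h 37 C/5% CO2; Ca dye 1 h 37 C; cpd pinned (DMSO), agonist mode; kinetic FL 480/540, 3 min, 1 s reads; 15 conc, n=3.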
Background: A change in cytosolic calcium serves as a functional read-out for many receptors and channels.

Assay [4] addresses KiSS-1 receptor (Homo sapiens) (UniProt Q969F8). Briefly: Human kisspeptin (KISS1R) small molecule agonists, calcium flux assay in KISS1R-HEK293 cells (AID 1920064; active means well fitted curve in the direction sought with a large enough effect in the repeat runs; an effect the other way counts as inactive or inconclusive). The method, boiled down:
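Stable human KISS1R HEK293 line; 18 h plating, 37 C/5% CO2; calcium dye 1 h 37 C; compound pin transfer; kinetic fluorescence Ex/Em 480/540, 3 min.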

Assay [5] can be described thus: G protein-coupled receptor (GPCR) small molecule agonists, calcium flux assay: HEK293 wild type cell line counter screen (AID 1920065). In short, it runs like this:
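Kinetic fluorescence at Ex/Em 480/540, recorded every second over 3 min, served as the read-out after compound addition. Each compound was tested at 15 concentrations in triplicate on cells pre-loaded with calcium dye for 1 h.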

Assay [6] in a line: p53 small molecule agonists, cell-based qHTS assay with human liver microsomes (AID 1963577).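 Further: p53 response element beta-lactamase reporter cells with liver microsomes plus NADPH.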 In short, it runs like this: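 HLM-supplemented p53RE-bla reporter assay: 16 h compound exposure at 37 C, microsomes and NADPH each 0.5 mg/mL final, read by fluorescence intensity.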
A short description of assay [7]: p53 small molecule agonists, cell-based qHTS assay with rat liver microsomes (AID 1963578). In short, it runs like this: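 Quantitative HTS of the Tox21 10K library: p53RE-bla cells, rat liver microsomes plus NADPH at 0.5 mg/mL final each, 16 h at 37 C, beta-lactamase fluorescence detection.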
Assay [8] can be described thus: p53 small molecule agonists, cell-based qHTS assay with human liver microsomes: qHTS cell viability counter screen (AID 1963579). Further: nearly all actives have a fitted effect of over 45% in size. The method, boiled down: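 Viability of p53RE-bla cells is measured as CellTiter-Glo luminescence following a 16 h, 37 C incubation with compound, liver microsomes from human donors and NADPH.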
Assay [9] can be described thus: p53 small molecule agonists, cell-based qHTS assay with rat liver microsomes: qHTS cell viability counter screen (AID 1963580). Further: nearly all actives have a fitted effect of over 45% in size. The method, boiled down:
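Viability is assessed in parallel with the p53 reporter read: HCT-116 p53RE-bla cells receive compounds plus rat microsomes and NADPH (0.5 mg/mL final apiece), incubate 16 h at 37 C, and then CellTiter-Glo luminescence is recorded.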

A short description of assay [10]: p53 small molecule agonists, cell-based qHTS assay: qHTS cell viability counter screen (AID 1963581). Further: nearly all actives have a fitted effect of over 45% in size. The method, boiled down: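 HCT-116 p53RE-bla cells, 4,000/well, plated 5 h before compound pin transfer; 16 h at 37 C; bla substrate 2 h RT; then CellTiter-Glo, 30 min RT, luminescence.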
Assay [11] in a line: p53 small molecule agonists, cell-based qHTS assay (AID 1963582; active means well fitted activation curve with a large enough effect in the signal ratio in the repeat runs, not every such curve was filed as active; the % refers to the signal ratio). The method, boiled down: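 Reporter line: p53RE-bla. Pre-incubation 5 h, 37 C, 5% CO2; compound (DMSO, pin tool) 16 h, 37 C; B/G FRET substrate 2 h RT; fluorescence intensity read.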
For assay [12], the target named is 5-hydroxytryptamine receptor 2A (Homo sapiens) (UniProt P28223). Briefly: 5-hydroxytryptamine receptor 2A (HTR2A) small molecule agonists, cell-based qHTS assay (AID 1963587). Further: nearly all actives have a fitted effect of over 30% in size. In short, it runs like this:
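CHO cells stably expressing human HTR2A, plated 18 h, loaded with calcium dye 1 h at 37 C. Agonist mode: compounds added and intracellular calcium fluorescence recorded kinetically for 2 min at 1 sec intervals.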

In assay [13] the target is Muscarinic acetylcholine receptor M1 (Homo sapiens) (UniProt P11229). As to the kind of experiment: Cholinergic receptor muscarinic 1 (CHRM1) small molecule agonists, cell-based qHTS assay (AID 1963589). Further: nearly all actives have a fitted effect of over 35% in size. In short, it runs like this:
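Human M1 in stable CHO line; 18 h plating, 1 h dye load 37 C; cpd added (agonist mode); Ca2+ fluorescence kinetic read, 1 s intervals; 15 conc, 3 runs.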

Assay [14] addresses Beta-2 adrenergic receptor (Homo sapiens) (UniProt P07550). As to the kind of experiment: Adrenergic beta2 receptor (ADRB2) small molecule antagonists, cell-based qHTS assay (AID 1963592). Further: series mostly up to about 92 µM; nearly all actives have a fitted effect of over 50% in size. In short, it runs like this: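 Cells (CHO, stable ADRB2 overexpression) incubated 18-20hr at 37C; compounds added from DMSO; agonist mix (1nM isoproterenol, 100uM IBMX, 25uM Ro-20-1724) added; 0.5hr RT; d2-cAMP and anti-cAMP-cryptate added; 1hr RT; 665/615 nm read.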

For assay [15] the target is unchanged. Briefly: Adrenergic beta2 receptor (ADRB2) small molecule agonists, cell-based qHTS assay (AID 1963593).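 Further: CHO cells stably overexpressing human ADRB2.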 In short, it runs like this:
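CHO cells stably over-expressing ADRB2 were plated overnight at 37C, then dosed with compounds plus a stimulation mix containing 100uM IBMX and 25uM Ro-20-1724 for 0.5hr at room temperature. cAMP was measured by HTRF competition, 1hr.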

Assay [16] addresses D(2) dopamine receptor (Homo sapiens) (UniProt P14416). Briefly: Dopamine D2 receptor (DRD2) small molecule agonists, cell-based qHTS assay (AID 1963594). Further: nearly all actives have a fitted effect of over 35% in size. In short, it runs like this:
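HEK293 cells stably expressing human DRD2, pre-treated with PDE inhibitor Ro20-1724 (0.1 mM final) and compound 10 min at room temperature, then stimulated with NKH477 (200nM […]) for 30 min. cAMP read by HTRF (665/620 nm).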

For assay [17] the target is unchanged. As to the kind of experiment: Dopamine D2 receptor (DRD2) small molecule antagonists, cell-based qHTS assay (AID 1963595; active means well fitted inhibition curve with a large enough effect in the signal ratio in the repeat runs, with a control signal flat; the % refers to the signal ratio). In short, it runs like this: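 Cells were plated and grown for 24 h at 37 °C. Ro20-1724 (0.1 mM final) went in first, then compound for 10 min. NKH477 (200 nM) with quinpirole (12 nM) followed for 30 min at RT, then HTRF detection reagents for 1 h.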

Assay [18] deals with Muscarinic acetylcholine receptor M1 (Homo sapiens) (UniProt P11229). Briefly: Cholinergic receptor muscarinic 1 (CHRM1) small molecule antagonists, cell-based qHTS assay (AID 1963588). Further: nearly all actives have a fitted effect of over 40% in size. In short, it runs like this:
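CHRM1-CHO calcium-flux assay, antagonist mode. Cells were seeded 18 h, dye-loaded 1 h at 37 C and given compound for 5 min at RT, then acetylcholine was added at 50nM. FDSS fluorescence was read 3 min; 15 concentrations, three runs.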

Assay [19] in a line: cAMP Responsive Elements (CRE) small molecule agonists, cell-based qHTS assay (AID 1963590). In short, it runs like this: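 HEK 293T CRE-bla, 2,000 cells/well, 18 h preincubation 37 C/5% CO2; cpds (DMSO) pinned, 3 h; LiveBLAzer B/G FRET substrate, 2 h RT.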
The nature of assay [20]: cAMP Responsive Elements (CRE) small molecule antagonists, cell-based qHTS assay (AID 1963591; active means well fitted inhibition curve with a large enough effect in the signal ratio in the repeat runs, not every such curve was filed as active; the % refers to the signal ratio). The method, boiled down:
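Beta-lactamase reporter read by FRET substrate (LiveBLAzer B/G) after 2 h at room temperature. CRE-bla HEK293T cells had received compound plus 0.25 uM (final) NKH477 for 3 h at 37 °C.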

5-hydroxytryptamine receptor 2A (Homo sapiens), sequence (P28223 whole entry, looked up): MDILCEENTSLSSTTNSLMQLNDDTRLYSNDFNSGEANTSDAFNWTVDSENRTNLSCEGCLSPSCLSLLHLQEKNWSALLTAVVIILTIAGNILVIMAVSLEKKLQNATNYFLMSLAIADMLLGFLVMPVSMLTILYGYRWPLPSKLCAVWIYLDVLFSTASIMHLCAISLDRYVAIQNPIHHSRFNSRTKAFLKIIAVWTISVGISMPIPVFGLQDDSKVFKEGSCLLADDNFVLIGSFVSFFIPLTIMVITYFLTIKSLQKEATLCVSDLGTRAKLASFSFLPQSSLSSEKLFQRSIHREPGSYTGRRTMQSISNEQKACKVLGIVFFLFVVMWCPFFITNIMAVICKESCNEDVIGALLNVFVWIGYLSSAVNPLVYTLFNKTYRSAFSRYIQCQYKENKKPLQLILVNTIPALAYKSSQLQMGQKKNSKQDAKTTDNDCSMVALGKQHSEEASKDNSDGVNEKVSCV
Beta-2 adrenergic receptor (Homo sapiens), sequence (P07550 whole entry, looked up): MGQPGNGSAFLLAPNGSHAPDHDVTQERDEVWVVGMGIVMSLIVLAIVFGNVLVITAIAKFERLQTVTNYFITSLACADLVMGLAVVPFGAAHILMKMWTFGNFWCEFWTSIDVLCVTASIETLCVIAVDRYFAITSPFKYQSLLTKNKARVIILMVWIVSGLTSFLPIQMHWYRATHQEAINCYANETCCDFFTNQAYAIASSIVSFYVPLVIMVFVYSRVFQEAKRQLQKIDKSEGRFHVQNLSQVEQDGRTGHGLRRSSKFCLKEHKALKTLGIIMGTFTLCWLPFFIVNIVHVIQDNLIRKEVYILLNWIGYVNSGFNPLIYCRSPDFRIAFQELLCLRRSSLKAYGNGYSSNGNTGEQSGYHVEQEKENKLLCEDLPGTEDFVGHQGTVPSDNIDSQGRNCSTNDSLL
KiSS-1 receptor (Homo sapiens), sequence (Q969F8 whole entry, looked up): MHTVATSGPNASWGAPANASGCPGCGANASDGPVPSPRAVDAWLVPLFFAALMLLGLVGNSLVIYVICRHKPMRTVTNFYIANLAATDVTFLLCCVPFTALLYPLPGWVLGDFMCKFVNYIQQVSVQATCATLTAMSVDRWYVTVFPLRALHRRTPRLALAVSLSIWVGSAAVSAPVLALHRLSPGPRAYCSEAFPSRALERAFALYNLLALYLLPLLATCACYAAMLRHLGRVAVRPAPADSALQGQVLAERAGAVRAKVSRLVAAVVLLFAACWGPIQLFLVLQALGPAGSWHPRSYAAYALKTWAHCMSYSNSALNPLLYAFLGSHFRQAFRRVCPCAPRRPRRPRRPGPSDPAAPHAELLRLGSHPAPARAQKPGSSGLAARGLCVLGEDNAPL
Gonadotropin-releasing hormone receptor (Homo sapiens), sequence (P30968 whole entry, looked up): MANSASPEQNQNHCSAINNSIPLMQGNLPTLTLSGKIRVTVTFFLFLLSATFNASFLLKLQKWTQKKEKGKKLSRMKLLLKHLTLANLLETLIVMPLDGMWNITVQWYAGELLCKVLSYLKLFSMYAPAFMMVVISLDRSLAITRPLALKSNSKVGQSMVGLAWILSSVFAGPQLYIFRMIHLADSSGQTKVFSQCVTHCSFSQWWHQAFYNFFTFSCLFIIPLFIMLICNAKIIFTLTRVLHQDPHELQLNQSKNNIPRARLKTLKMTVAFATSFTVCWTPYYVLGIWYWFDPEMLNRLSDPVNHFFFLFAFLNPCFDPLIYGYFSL
D(2) dopamine receptor (Homo sapiens), sequence (P14416 whole entry, looked up): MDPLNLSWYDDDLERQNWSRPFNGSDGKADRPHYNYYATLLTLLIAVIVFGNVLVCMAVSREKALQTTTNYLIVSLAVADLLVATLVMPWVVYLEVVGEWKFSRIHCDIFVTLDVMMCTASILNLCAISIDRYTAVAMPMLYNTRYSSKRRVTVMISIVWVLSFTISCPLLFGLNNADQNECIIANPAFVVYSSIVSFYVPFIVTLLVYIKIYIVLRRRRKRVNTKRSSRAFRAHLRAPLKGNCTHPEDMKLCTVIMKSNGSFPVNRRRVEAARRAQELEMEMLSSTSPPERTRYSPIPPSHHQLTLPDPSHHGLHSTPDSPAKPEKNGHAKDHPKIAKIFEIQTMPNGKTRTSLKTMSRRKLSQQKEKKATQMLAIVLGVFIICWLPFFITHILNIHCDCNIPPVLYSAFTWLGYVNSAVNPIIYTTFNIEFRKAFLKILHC
Muscarinic acetylcholine receptor M1 (Homo sapiens), sequence (P11229 whole entry, looked up): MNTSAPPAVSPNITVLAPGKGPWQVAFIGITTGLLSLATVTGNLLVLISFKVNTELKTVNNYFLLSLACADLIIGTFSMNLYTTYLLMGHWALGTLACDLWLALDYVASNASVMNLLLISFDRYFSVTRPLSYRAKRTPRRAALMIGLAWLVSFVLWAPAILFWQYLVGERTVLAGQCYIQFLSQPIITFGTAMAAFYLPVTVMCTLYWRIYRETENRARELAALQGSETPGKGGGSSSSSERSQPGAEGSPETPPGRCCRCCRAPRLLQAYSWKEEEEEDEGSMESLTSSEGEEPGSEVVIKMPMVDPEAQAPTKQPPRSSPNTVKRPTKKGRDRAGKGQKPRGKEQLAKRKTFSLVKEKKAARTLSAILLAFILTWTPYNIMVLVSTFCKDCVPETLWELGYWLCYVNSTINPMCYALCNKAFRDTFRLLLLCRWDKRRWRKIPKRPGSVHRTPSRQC

For `CCCCNc1c(C(=O)OCC)c(C)nc2c1cnn2CC`, the Potency entry in [1], in [2], in assay [3], in [6], in assay [7] and in assay [8] was “inactive” in each case. Further, the Potency entry in [9], in assay [10], in assay [11], in [12], in assay [13] and in [14] was “inactive” throughout. For the same compound, the Potency entry in assay [15], in [16] and in assay [17] was “inactive” each time. Also, the outcome in [4] and in assay [5] was inactive.

In the case of `O=C(O)CCCc1ccccc1`, the Potency result in [1], in [2], in [3], in assay [6], in assay [7] and in assay [8] was “inactive” each time. The Potency entry in assay [9], in [10], in assay [11], in [12], in assay [18] and in [19] was “inactive” each time. In addition, the Potency entry in assay [20], in [14], in [16] and in assay [17] was “inactive” in each case. For the same compound, the result in assay [4] and in [5] was inactive.

On to `CCCCOC(=O)CC`, for which the Potency entry in assay [1], in assay [2], in [3], in assay [6], in [7] and in assay [8] was “inactive” throughout. For the same compound, the Potency entry in assay [9], in [10], in assay [11], in [12], in [13] and in [19] was “inactive” each time. Besides, the Potency entry in assay [14], in assay [15] and in assay [16] was “inactive” in each case. Moreover, the result in assay [4] and in [5] was inactive.

For `O=[N+]([O-])c1cc(Cl)c(Cl)c(Cl)c1Cl`, the Potency entry in [1], in assay [3], in assay [6], in [7], in assay [8] and in assay [9] was “inactive” each time. In addition, the Potency entry in assay [10], in [11], in [12], in assay [18], in assay [13] and in assay [20] was “inactive” in each case. In addition, the Potency entry in assay [14], in assay [16] and in assay [17] was “inactive” throughout. In assay [2], the Potency was 48.4 µM (active). Moreover, the outcome in [4] and in assay [5] was inactive.

In the case of `C=CN1CCCCCC1=O`, the Potency result in assay [1], in [2], in [3], in [6], in assay [7] and in assay [8] was “inactive” throughout. The Potency entry in [9], in [10], in assay [11], in [12], in [18] and in assay [13] was “inactive” throughout. For the same compound, the Potency entry in assay [14], in [15], in [16] and in assay [17] was “inactive” in each case. Further, the outcome in assay [4] and in assay [5] was inactive.

On to `CCOc1cc([N+](=O)[O-])c(OCC)cc1N1CCOCC1`, for which the Potency result in assay [1], in [2], in [3], in assay [6], in assay [7] and in assay [8] was “inactive” throughout. For the same compound, the Potency result in assay [9], in [10], in assay [11], in assay [12], in [18] and in assay [13] was “inactive” in each case. Besides, the Potency entry in [14] and in assay [16] was “inactive” each time. In addition, the outcome in [4] and in assay [5] was inactive.

On to `OC[C@H]1O[C@@H](O[C@@H]2[C@@H](CO)O[C@](O)(CO)[C@H]2O)[C@H](O)[C@@H](O)[C@H]1O`, for which the Potency entry in assay [1], in [2], in [3], in [6], in assay [7] and in assay [8] was “inactive” each time. For the same compound, the Potency result in assay [9], in assay [10], in assay [11], in assay [12], in [18] and in assay [13] was “inactive” throughout. Also, the Potency entry in assay [20], in assay [14], in assay [15], in [16] and in assay [17] was “inactive” each time. Further, the outcome in assay [4] and in assay [5] was inactive.
